Legend:
Assay in all cases: log2 ratio of Biotin-Ahx-Ub-VS probe labelling (fragment/DMSO); higher = less target engagement (more negative = stronger competition), active = hit call of the paper (q ≤ 0.05, log2 ratio ≤ -1)
Details in all cases: compound concentration: 200 uM; treatment time: 3 h
[1] = biological target: USP34 (UniProt Q70CQ2)
How it was run: (§1)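 HEK293T lysate (495 µg per sample, in Tris/CHAPS/IGEPAL buffer with protease inhibitors) was exposed in triplicate for 3 h to fragment at 200 µM or to vehicle, then to Biotin-Ahx-Ub-VS at 0.5 µM final for 1 h. Labelled DUBs were enriched on NeutrAvidin, digested with LysC and trypsin, and analysed by diaPASEF LC-MS/MS. Spectronaut label-free quantities were normalised to the global median, and values are average log2 ratios of fragment over vehicle from an unpaired t-test. Only proteins with ≥2 unique peptides were used.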

[2] = biological target: T1, USP36 (UniProt Q9P275)
T1 sequence (whole entry): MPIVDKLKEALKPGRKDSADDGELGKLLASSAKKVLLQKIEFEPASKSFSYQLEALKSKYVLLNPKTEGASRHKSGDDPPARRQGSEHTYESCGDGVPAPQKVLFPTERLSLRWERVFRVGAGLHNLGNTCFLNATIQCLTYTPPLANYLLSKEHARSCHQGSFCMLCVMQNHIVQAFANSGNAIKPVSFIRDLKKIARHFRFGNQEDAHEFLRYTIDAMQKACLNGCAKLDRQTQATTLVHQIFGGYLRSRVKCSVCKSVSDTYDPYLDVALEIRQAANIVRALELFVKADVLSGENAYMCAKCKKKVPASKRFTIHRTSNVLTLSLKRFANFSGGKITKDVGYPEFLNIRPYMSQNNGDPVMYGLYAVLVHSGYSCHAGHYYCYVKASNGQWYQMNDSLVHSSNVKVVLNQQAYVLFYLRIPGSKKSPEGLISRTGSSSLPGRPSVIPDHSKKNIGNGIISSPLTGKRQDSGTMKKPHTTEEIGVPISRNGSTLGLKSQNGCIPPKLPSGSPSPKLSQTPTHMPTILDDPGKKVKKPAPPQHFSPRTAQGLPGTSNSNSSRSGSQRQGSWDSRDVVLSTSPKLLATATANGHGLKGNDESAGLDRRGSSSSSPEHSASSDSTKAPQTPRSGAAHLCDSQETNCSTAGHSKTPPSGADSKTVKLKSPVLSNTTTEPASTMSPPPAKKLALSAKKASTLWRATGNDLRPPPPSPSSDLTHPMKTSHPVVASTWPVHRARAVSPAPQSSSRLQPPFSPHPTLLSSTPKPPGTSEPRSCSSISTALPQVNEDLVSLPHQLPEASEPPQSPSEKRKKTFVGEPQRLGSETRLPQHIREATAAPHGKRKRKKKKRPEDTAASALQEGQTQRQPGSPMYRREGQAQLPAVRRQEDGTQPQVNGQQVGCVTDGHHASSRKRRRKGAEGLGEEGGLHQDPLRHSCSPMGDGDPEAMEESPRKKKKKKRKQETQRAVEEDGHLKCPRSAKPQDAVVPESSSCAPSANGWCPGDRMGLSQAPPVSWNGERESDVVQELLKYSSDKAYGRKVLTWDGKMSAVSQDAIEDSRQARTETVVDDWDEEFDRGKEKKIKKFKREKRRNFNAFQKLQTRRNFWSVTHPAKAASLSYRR
How it was run: as §1

[3] = biological target: T2, USP38 (UniProt Q8NB14)
T2 sequence (whole entry): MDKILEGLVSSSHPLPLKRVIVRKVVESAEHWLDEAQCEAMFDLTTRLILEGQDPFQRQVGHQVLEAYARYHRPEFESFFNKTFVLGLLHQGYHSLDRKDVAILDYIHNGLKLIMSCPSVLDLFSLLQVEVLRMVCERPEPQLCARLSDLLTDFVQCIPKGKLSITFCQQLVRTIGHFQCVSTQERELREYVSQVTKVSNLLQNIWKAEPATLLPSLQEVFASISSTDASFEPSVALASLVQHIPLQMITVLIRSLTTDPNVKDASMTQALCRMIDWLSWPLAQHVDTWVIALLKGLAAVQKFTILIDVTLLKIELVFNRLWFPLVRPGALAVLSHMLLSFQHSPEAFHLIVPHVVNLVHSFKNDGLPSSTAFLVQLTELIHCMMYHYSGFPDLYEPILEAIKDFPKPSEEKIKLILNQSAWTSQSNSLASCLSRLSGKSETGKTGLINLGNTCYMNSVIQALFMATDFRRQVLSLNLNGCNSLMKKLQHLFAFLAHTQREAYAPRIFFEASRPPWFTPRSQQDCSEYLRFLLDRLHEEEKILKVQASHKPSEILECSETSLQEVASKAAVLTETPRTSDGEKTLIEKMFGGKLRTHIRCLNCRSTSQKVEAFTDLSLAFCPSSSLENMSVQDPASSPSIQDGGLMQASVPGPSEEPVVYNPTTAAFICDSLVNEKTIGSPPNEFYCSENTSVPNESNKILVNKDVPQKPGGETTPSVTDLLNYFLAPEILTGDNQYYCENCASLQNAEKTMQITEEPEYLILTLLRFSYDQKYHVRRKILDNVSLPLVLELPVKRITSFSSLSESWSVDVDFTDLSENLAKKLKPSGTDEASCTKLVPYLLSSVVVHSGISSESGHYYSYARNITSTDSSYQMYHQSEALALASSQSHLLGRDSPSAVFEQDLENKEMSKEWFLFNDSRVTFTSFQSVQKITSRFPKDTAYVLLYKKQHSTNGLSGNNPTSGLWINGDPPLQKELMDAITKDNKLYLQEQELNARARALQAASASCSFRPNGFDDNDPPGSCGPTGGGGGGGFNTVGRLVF
How it was run: as §1

[4] = biological target: T3, USP39 (UniProt Q53GS9)
T3 sequence (whole entry): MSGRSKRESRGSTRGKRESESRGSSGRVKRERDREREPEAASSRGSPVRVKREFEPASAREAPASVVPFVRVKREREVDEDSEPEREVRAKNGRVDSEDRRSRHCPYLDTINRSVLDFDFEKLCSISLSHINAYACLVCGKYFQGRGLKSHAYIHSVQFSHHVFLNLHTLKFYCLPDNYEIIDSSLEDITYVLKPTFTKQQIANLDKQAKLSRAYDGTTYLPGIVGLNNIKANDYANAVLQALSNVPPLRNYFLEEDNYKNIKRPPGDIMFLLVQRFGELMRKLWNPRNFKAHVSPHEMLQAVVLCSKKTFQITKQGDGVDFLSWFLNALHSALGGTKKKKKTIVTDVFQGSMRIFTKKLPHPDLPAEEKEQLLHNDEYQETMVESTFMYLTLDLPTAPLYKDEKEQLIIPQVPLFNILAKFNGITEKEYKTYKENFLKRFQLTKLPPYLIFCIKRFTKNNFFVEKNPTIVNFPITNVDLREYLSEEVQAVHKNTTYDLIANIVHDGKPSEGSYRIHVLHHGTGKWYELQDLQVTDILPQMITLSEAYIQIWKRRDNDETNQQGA
How it was run: as §1

[5] = biological target: T4, USP4 (UniProt Q13107)
T4 sequence (whole entry): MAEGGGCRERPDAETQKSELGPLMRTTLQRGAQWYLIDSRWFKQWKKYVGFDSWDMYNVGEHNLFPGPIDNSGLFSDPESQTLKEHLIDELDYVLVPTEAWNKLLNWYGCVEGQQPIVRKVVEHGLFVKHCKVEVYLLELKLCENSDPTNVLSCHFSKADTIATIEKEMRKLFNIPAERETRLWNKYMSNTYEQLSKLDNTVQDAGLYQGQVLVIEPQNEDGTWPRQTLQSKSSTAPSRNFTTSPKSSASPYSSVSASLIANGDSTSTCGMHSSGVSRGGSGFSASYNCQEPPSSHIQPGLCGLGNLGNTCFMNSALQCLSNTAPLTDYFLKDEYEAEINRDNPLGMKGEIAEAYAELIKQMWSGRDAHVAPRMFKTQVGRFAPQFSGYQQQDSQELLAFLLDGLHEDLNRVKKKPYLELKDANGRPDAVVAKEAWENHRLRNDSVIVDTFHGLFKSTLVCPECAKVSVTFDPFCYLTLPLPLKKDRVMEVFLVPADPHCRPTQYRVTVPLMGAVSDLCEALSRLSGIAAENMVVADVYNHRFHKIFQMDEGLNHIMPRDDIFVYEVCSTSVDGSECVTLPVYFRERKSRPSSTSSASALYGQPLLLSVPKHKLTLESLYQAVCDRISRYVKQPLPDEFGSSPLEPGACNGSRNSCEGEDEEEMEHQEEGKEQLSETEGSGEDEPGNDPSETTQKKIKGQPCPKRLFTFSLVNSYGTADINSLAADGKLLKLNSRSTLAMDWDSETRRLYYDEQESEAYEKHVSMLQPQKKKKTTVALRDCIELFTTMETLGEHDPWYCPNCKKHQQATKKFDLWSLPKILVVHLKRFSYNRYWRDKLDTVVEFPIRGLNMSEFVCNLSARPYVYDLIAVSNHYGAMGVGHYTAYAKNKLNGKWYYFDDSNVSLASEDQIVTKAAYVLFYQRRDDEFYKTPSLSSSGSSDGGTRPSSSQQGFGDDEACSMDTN
How it was run: as §1

Measured: log2 ratio of Biotin-Ahx-Ub-VS probe labelling

USP34, sequence (Q70CQ2 whole entry, the tested form may be a part): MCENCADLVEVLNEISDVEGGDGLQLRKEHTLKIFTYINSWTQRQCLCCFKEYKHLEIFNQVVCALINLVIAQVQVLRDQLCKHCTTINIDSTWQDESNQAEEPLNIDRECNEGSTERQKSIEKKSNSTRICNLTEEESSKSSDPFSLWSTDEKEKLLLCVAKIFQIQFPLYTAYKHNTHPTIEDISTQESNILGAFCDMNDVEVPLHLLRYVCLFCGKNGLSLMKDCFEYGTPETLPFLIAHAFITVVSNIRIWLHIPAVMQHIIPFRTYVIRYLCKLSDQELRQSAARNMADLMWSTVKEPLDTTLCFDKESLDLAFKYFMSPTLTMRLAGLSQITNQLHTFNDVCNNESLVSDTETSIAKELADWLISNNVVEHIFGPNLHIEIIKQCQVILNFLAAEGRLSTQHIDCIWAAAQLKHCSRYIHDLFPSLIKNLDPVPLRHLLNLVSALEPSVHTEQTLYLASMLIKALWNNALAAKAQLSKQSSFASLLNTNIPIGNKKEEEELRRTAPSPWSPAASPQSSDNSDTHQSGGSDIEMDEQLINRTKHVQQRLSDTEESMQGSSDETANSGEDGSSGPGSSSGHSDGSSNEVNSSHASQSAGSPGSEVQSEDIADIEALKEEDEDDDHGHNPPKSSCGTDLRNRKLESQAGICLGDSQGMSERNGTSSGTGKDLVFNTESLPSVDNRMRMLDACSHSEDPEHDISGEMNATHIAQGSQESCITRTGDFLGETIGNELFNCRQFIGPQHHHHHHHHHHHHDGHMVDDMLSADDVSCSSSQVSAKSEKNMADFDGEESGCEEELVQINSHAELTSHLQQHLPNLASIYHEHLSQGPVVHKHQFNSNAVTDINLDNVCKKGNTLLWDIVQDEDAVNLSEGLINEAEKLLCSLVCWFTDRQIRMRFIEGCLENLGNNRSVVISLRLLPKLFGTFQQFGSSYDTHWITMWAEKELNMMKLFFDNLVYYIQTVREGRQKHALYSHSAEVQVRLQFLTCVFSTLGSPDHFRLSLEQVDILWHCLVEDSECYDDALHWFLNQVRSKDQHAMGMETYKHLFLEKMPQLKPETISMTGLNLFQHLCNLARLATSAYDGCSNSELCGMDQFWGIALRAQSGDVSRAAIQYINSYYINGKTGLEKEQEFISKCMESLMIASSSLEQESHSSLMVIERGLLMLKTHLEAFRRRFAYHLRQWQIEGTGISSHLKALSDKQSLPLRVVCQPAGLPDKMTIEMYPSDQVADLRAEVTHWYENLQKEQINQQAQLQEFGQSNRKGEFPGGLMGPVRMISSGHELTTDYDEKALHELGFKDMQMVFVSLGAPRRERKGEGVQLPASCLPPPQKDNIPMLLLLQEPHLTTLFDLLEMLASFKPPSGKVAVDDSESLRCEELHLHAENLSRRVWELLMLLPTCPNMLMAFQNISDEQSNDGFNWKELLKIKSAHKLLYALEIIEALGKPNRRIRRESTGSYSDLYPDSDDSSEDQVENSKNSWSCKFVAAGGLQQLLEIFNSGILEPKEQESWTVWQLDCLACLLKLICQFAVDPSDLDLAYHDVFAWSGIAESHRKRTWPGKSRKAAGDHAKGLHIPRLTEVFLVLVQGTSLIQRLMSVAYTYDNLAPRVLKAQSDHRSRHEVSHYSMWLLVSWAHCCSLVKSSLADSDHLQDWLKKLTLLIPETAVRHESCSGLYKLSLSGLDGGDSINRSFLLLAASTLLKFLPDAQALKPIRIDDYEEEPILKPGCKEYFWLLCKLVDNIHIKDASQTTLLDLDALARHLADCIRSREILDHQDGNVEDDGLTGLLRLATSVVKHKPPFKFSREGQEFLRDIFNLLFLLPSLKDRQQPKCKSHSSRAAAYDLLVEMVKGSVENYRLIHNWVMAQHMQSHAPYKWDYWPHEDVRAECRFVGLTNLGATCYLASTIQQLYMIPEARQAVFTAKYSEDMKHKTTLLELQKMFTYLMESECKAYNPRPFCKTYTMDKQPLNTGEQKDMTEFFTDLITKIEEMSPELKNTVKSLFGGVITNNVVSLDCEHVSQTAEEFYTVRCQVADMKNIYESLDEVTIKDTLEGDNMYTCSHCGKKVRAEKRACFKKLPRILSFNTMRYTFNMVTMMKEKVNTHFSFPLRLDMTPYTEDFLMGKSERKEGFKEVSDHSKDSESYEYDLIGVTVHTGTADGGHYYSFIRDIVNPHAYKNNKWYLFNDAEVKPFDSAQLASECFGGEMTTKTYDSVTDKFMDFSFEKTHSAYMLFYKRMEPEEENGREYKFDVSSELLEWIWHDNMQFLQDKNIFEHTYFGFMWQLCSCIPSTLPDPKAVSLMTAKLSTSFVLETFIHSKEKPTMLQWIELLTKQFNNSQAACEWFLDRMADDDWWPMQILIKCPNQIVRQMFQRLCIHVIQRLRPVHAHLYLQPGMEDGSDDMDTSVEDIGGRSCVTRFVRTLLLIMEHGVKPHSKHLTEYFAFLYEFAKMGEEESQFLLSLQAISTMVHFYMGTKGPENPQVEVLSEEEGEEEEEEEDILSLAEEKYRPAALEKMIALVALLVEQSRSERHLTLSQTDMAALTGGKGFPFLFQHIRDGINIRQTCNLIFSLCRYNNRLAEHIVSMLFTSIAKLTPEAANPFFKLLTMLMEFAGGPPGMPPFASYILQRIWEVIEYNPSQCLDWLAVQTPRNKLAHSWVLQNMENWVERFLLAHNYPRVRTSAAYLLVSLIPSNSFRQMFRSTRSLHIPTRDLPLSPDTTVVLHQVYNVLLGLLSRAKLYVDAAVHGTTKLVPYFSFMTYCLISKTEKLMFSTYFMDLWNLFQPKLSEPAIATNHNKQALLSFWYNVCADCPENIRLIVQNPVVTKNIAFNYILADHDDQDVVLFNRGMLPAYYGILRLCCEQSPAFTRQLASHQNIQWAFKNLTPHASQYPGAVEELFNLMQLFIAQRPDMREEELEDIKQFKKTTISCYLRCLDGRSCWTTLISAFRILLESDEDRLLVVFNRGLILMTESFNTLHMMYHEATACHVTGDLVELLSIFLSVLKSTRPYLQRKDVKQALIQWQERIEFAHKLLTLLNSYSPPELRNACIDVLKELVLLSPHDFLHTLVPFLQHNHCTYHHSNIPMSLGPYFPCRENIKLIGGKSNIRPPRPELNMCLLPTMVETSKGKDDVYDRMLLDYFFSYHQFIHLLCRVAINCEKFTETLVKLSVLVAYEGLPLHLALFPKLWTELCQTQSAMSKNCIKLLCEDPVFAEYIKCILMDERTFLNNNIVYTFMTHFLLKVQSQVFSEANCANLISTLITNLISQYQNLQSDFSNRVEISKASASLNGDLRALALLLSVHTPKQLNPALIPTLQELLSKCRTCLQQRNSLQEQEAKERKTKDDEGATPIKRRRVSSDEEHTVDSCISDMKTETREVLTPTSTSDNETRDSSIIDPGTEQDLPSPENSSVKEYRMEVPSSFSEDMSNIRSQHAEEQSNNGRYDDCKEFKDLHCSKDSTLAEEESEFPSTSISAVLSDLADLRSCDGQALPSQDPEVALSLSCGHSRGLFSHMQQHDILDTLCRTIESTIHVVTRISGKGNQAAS

O=C(CCl)NCCc1ccc2c(c1)OCCO2
inactive: [1] -0.523 | [2] -0.0707 | [3] -0.0664 | [4] -0.16 | [5] -0.295
